Here are results for 16 compounds from PubChem BioAssay (NCI).

About 83,000 compounds went through this panel and 20% of them were active in at least one assay; those are over-represented in the sample as a whole.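 Note: values are percent growth. 100 is the growth of untreated cells, values between 100 and 0 indicate rising inhibition; between -100 and 0 indicates cell death.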 Values without a mark were called inactive. The source made the active and inactive calls. The calls were made as follows: active = growth percent below 10; inactive = the rest.

Common to all, as to assay: NCI-60 one-dose screen, 48 h (100 = growth as untreated, 0 = no growth, -100 = all killed)
For one assay, the system named is NCI-H23 lung. To be noted: 10 µM unless noted.
For a further assay, the system named is NCI-H322M lung. The conditions noted are these: 10 µM unless noted.
Another assay concerns HOP-62 NSCLC. To be noted: 10 µM unless noted.
Another assay relates to NCI-H460 lung. To be noted: 10 µM unless noted.
A further assay deals with HOP-92 NSCLC. The conditions noted are these: 10 µM unless noted.
The test system of another assay is NCI-H522 lung. To be noted: 10 µM.
A further assay concerns A549/ATCC NSCLC. The conditions noted are these: 10 µM unless noted.
The test system of a further assay is 786-0 renal. To be noted: 10 µM unless noted.
The subject of a further assay is COLO 205 colon. The conditions noted are these: 10 µM unless noted.

`CC(=O)OC[C@]1(C)C=C2C(=O)[C@](C)(O)C3(CC3)C(C)=C2[C@H]1OC(C)=O`: the growth is 75% in the assay on NCI-H23 lung; 98.5% in the assay with NCI-H322M lung; 53.7% with HOP-62 NSCLC; 95.1% in the assay with NCI-H460 lung; 122% in the assay with HOP-92 NSCLC; 71.1% in the assay with NCI-H522 lung. Also, the growth in the assay on A549/ATCC NSCLC is 100%; with 786-0 renal, 87.8%.

As for `COc1ccc(/C=N\N2CCOCC2)cc1OC1CCCC1`, the growth in the assay with NCI-H23 lung was 99%; with NCI-H322M lung, 107%; in the assay on HOP-62 NSCLC, 97%; with NCI-H460 lung it was 105%; in the assay with HOP-92 NSCLC, 93.1%; in the assay with A549/ATCC NSCLC, 99.8%. Moreover, in the assay on 786-0 renal, the growth is 93.6%.

As for `Cc1ccc(NS(=O)(=O)c2ccc(-c3cnc(C4CC4)o3)cc2)cc1`, the growth with NCI-H23 lung is 58.8%; in the assay on NCI-H322M lung, 69%; in the assay on HOP-62 NSCLC, 36.4%; in the assay with NCI-H460 lung, 7.82% (active); with HOP-92 NSCLC it was 57%; in the assay with NCI-H522 lung, 9.2% (active). Besides, the growth in the assay on A549/ATCC NSCLC is 40.2%; with 786-0 renal, 50.8%.

In the case of `Nc1cccc2c(=S)c3ccccc3[nH]c12`, the growth in the assay with NCI-H23 lung was 95.9%; in the assay with NCI-H322M lung, 92.1%; in the assay with HOP-62 NSCLC it was 82.7%; in the assay on NCI-H460 lung, 95.7%; in the assay on HOP-92 NSCLC, 98.4%; in the assay with A549/ATCC NSCLC it was 108%. Besides, the growth was 106% with 786-0 renal and 114% in the assay on COLO 205 colon.

Consider `Cc1ccc(S(=O)(=O)N2CCc3ccc(O)c4c3C2Cc2ccc3c(c2-4)OCO3)cc1` (stereo not given), for which the growth was 26.5% in the assay on NCI-H23 lung; 53.2% in the assay with NCI-H322M lung; 33.8% in the assay with HOP-62 NSCLC; 8.45% (active) with NCI-H460 lung; 29.1% in the assay on HOP-92 NSCLC; -19.8% (active) in the assay on NCI-H522 lung. The growth with A549/ATCC NSCLC was 18.1%; in the assay on 786-0 renal, 12.6%.

On to `COc1ccc(S(=O)(=O)c2ccc(C(N)=O)cc2)cc1NC(=O)c1[nH]c(C)c2c1CCCCC2=O`, for which the growth in the assay with NCI-H23 lung was 58.7%; in the assay on NCI-H322M lung, 68.5%; in the assay on HOP-62 NSCLC, 38.8%; in the assay with NCI-H460 lung, 70.3%; in the assay with HOP-92 NSCLC, 23.6%; in the assay on A549/ATCC NSCLC it was 87.7%. The growth in the assay on 786-0 renal is 60%.

Take `CC(C)OC1=C(Cl)C(=O)c2ccccc2C1=O`: the growth in the assay on NCI-H23 lung is 81.8%; in the assay with NCI-H322M lung it was 95%; in the assay on HOP-62 NSCLC, 92.1%; in the assay with NCI-H460 lung, 103%; with HOP-92 NSCLC, 99.8%; in the assay with A549/ATCC NSCLC, 102%. Further, the growth with 786-0 renal is 108%; with COLO 205 colon, 97.7%.

With `O=c1[nH]c(-c2ccccn2)nc2sc3c(c12)CCCCCC3`, the growth in the assay with NCI-H23 lung was 48.7%; in the assay with NCI-H322M lung, 46.8%; with HOP-62 NSCLC, 43%; in the assay on NCI-H460 lung, 15.9%; in the assay on HOP-92 NSCLC it was -2.86% (active); in the assay with A549/ATCC NSCLC, 23.2%. For the same compound, the growth in the assay with 786-0 renal is 46.1%; in the assay with COLO 205 colon, 33%.

Take `Cc1ccccc1-n1nnc(C(=O)Nc2ccc(-c3ccccc3)cn2)c1C`: the growth is 38.1% [50 µM] with NCI-H23 lung; 81.3% [50 µM] with NCI-H322M lung; 93.7% [50 µM] in the assay on HOP-62 NSCLC; 61.9% [50 µM] with NCI-H460 lung; 74.3% [50 µM] in the assay on HOP-92 NSCLC; 29.8% [50 µM] in the assay on A549/ATCC NSCLC. Besides, the growth in the assay with 786-0 renal is 62.1% [50 µM]; in the assay on COLO 205 colon, 40.2% [50 µM].

In the case of `O=C1/C(=C/c2ccccc2F)CNC/C1=C\c1ccccc1F`, the growth was -48.3% (active) with NCI-H23 lung; 14.8% in the assay on NCI-H322M lung; -63.6% (active) in the assay with HOP-62 NSCLC; -29.7% (active) in the assay with NCI-H460 lung; 16.6% in the assay with HOP-92 NSCLC; -61.1% (active) in the assay with NCI-H522 lung. Further, the growth is -11.1% (active) in the assay with A549/ATCC NSCLC and -92.8% (active) with 786-0 renal.

With `O=[N+]([O-])c1ccc2nc(N/N=C/c3ccc(O)cc3)sc2c1`, the growth with NCI-H23 lung was 73.3%; in the assay on NCI-H322M lung, 58.8%; in the assay on HOP-62 NSCLC, 68.7%; with NCI-H460 lung it was 48.5%; with HOP-92 NSCLC, 58.9%; in the assay on A549/ATCC NSCLC, 30.7%. Besides, the growth in the assay with 786-0 renal is 50.9%; with COLO 205 colon, 89.9%.

As for `O=c1[nH]c(=S)c2c(n1CCCO)CCC2`, the growth with NCI-H23 lung was 99.8%; in the assay on NCI-H322M lung, 108%; with HOP-62 NSCLC, 104%; with NCI-H460 lung, 107%; in the assay on HOP-92 NSCLC, 109%; in the assay on A549/ATCC NSCLC it was 100%. In addition, in the assay with 786-0 renal, the growth was 102%.

Take `Cc1c(C)n(CC(O)CNC2CCCCC2C)c2ccccc12` (stereo not given): the growth in the assay with NCI-H23 lung is -19.7% (active); in the assay with NCI-H322M lung it was 31.7%; with HOP-62 NSCLC it was -71.3% (active); in the assay with NCI-H460 lung it was 11.2%; in the assay with HOP-92 NSCLC, -60% (active); with A549/ATCC NSCLC it was -31.4% (active). Moreover, the growth with 786-0 renal and in the assay on COLO 205 colon was -84.7% (active) each time.

As for `CCOC(=O)C1=C(C)N2C(=NC3=C(CCCC/C3=C\c3ccccc3)C2c2ccccc2)S1` (stereo not given), the growth was 95.5% in the assay with NCI-H23 lung; 92% in the assay with NCI-H322M lung; 117% with HOP-62 NSCLC; 99.1% with NCI-H460 lung; -2.46% (active) in the assay on HOP-92 NSCLC; 99.1% in the assay on A549/ATCC NSCLC. In addition, the growth in the assay on 786-0 renal was 96.6%; in the assay with COLO 205 colon, 117%.

Regarding `O=c1nc(NO)[nH]c(=O)n1Cc1ccccc1`, the growth is 105% in the assay on NCI-H23 lung; 120% in the assay with NCI-H322M lung; 110% in the assay on HOP-62 NSCLC; 109% in the assay on NCI-H460 lung; -3.57% (active) with HOP-92 NSCLC; 111% in the assay with A549/ATCC NSCLC. Further, the results for the growth in the assay on 786-0 renal and in the assay with COLO 205 colon were 101% and 128%, respectively.

For `CC(C)(C)[Si](C)(C)OC1[C@@H](CNC(=O)NC(=O)CCl)O[C@@H](n2cnc3c(N)ncnc32)[C@H]1O[Si](C)(C)C(C)(C)C` (stereo not given in full), the growth was -72.4% (active) in the assay on NCI-H23 lung; 111% with NCI-H322M lung; -60.1% (active) in the assay on HOP-62 NSCLC; -82.4% (active) in the assay on NCI-H460 lung; -79.2% (active) in the assay on HOP-92 NSCLC; -22.3% (active) in the assay on A549/ATCC NSCLC. Also, the figures for the growth in the assay on 786-0 renal and in the assay on COLO 205 colon were -55.4% (active) and -16.8% (active), respectively.
